Screening results: PubChem BioAssay, National Center for Advancing Translational Sciences (NCATS)
Shiga inhibitor = inhibitors of Shiga toxin in Vero cells; Vero cells, Shiga toxin protein synthesis inhibition reporter; inhibition, % at 38.7 µM; 9.2% of 290,000 active; in the data active means inhibition mostly above about 28%, no sharp cut-off; inactive means mostly below about 43%; further: 0% is about no effect
HCV inh = HCV inhibition | AID 651820 | Potency, µM (series often up to 41.8 µM), for inactives: at the highest dose activity change, negative = inhibition, actives largely listed as inhibitors | Huh7.5.1 HCVcc-Cre infection, luciferase reporter, 44 h | 3.4% of 340,000 active; further: potency means the concentration at half of the fitted maximal effect; on the % scale 0 is the no-effect control and ±100 the full control effect
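Seed cells (1,000/well) for 4 h; treat with compound and infect with HCVcc-Cre, moi about 0.5. Incubate 44 h, then detect luciferase activity.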
Pf growth 96h = P. falciparum growth inhibition at 96 hours. AID 504834. Potency, µM (highest dose often 28.7 µM), for inactives: top-dose activity change, negative = inhibition, hits mostly inhibitors. 6.9% of 320,000 active. P. falciparum luciferase reporter growth, 96 h; further: potency means the concentration at half of the fitted maximal effect; on the % scale 0 is the no-effect control and ±100 the full control effect
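P. falciparum expressing integrated firefly luciferase grown in erythrocytes (2% hematocrit, 0.05% parasitemia final) with compounds for 96 hours at 37 C, 5% CO2. Growth inhibition read as loss of luminescence after adding luciferase detection reagent.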
CHX counter = counter-screen for Shiga toxin inhibitors: cycloheximide protein synthesis inhibition | cell reporter, cycloheximide protein synthesis inhibition counterscreen | 12% of 300,000 active | max response, %; in the data active means max response mostly above about 13%, no sharp cut-off; inactive means mostly below about 14%; further: read at 38.3 µM for the half of the compounds with a filed dose; 0% is about no effect
HCMV inh = human cytomegalovirus inhibition; HFF cells, HCMV-luciferase reporter, 72 h; stronger effect = lower value; activity change, negative = inhibition, % at 57.5 µM; 4.5% of 410,000 active; AID 1259415; in the data active means activity change below about -60%; inconclusive means no clear call, values can overlap the other calls; inactive means above about -39%; further: on the % scale 0 is the no-effect control and ±100 the full control effect
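Two-dose cell screen: HFF monolayers treated with compounds and infected with luciferase-expressing HCMV at 1 PFU/cell, 72 h at 37C, then lysed for luciferase measurement.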
Pf growth 48h = P. falciparum growth inhibition at 48 hours (one generation) | 5.9% of 310,000 active | P. falciparum luciferase growth in erythrocytes, 48 h | Potency, µM (highest dose often 28.7 µM), inactives show at the top dose activity change, negative = inhibition, most hits filed as inhibitors; further: potency means the concentration at half of the fitted maximal effect; on the % scale 0 is the no-effect control and ±100 the full control effect
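Firefly luciferase activity from engineered P. falciparum reports growth; inhibitors lower the luminescent signal. Cultures contained 2% hematocrit erythrocytes at 0.1% final parasitemia.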
The depositor's hits bear a star; i = inactive; ? = inconclusive; / = no result given; [ ] = dose if it differs, or a comment. Shown are actives, neighbours in structure and some others; about 21% of the full set was active somewhere. Unless noted, the call rests on the fitted dose curve; in most records, active means well fitted inhibition curve with a large enough effect; inconclusive means small, poorly fitted or top-dose-only effect, or another doubt; inactive means no such curve, though single readings can be large or run the other way.

SMILES	Shiga inhibitor	HCV inh	Pf growth 96h	CHX counter	HCMV inh	Pf growth 48h
CN1CCN(c2nc(N3CCN(c4ccccc4)CC3)ncc2F)CC1	-29	6.3µM*	/	-1	-29	-5%
CCN(CC)S(=O)(=O)c1ccc(N2CCOCC2)c(NC(=O)c2cc(-c3ccccn3)nc3ccccc23)c1	-12	?	8.3µM*	-1	6	1.9µM*
CCCCOc1cccc(NC(=O)CSc2nnc(C)s2)c1	/	/	/	/	2	/
COCCn1c(C(=O)N2CCCC2)cc2c1C[C@H]1CN(C(=O)c3ccccc3)[C@@](Cc3ccc(F)cc3)(C(=O)OC)[C@@H]21	-16	0%[8.37 µM]	4.7µM*	-5	-3	1.7µM*
CC(C)(C)c1cc[n+](-c2[nH]c(=O)sc2/C=N/N=C(\[O-])c2cccnc2)cc1	-7	15%	12%	4	11	6%
COc1ccc2ccc(C(C)(C(C)=O)C(=O)OC(C)C)cc2c1 (configuration not stated)	/	-25%	?	/	-16	-5%
CC(=O)Nc1ccc(NC(=O)CC(C)n2ccnc2)cc1 (configuration not stated)	-8	5%	0%	-5	?	29%
CCc1ccc(NCc2ccc(OC)c(Cn3ccnc3)c2)cc1	32	?	19%	18	-64*	/
O=C(O)c1sc2cc(C(F)(F)F)cnc2c1-c1ccccc1	-6	18%	34%	-4	-8	21%
COc1ccc(C(=O)Nc2nnc(SCc3cc(=O)n4cccc(C)c4n3)s2)cc1	/	/	/	/	89	/
Cc1cc(C(=O)Nc2sc(C)c(-c3ccc(F)cc3)c2C(N)=O)no1	84*	5%	2%	62*	-9	107%
Cc1nnc(SCCCn2c(N3CCN(c4ccccc4)CC3)nc3c2c(=O)[nH]c(=O)n3C)s1	-14	-6%	39%	2	15	?
COc1ccc(N(CC(=O)NCCc2ccc(C)cc2)S(=O)(=O)c2c(C)noc2C)cc1	-1	?	19%	-3	0	-5%
O=C(NCCC1CCCCN1S(=O)(=O)c1ccccc1)C(=O)NCc1ccc(F)cc1 (configuration not stated)	/	?	?	/	-20	10µM*
NC(=O)c1cnn(-c2cc(Oc3ccccc3)ncn2)c1N	59	14%	80%	47*	58	86%
COc1cccc(C(N)=O)c1OC(=O)Cc1ccccc1F	33	8%	41%	17	7	37%
Fc1ccccc1Nc1nc(NCc2ccco2)nc(N2CCOCC2)n1	-13	35µM*	157%	-1	16	-25%
Cc1ccc(NC(=O)Cn2cnc3onc(-c4ccc(F)cc4)c3c2=O)c(Cl)c1	/	/	/	/	7	/
CCOc1ccc(S(=O)(=O)N(CC(=O)NCCc2ccc(OC)cc2)c2ccccc2)cc1	/	/	/	/	7	/
COc1ccccc1N1CCN(C(=O)c2cc3c(s2)CCC3)CC1	7	-25%	13µM*	5	-17	/
COc1ccc(/C=C(\C#N)c2nc3ccccc3[nH]2)cc1O	29*	?	-29%	19*	47	63%
CN(C)c1ccc(CNC(=O)c2ccc(NC(=O)c3nsc4ccccc34)cc2)cc1	/	/	/	/	25	/
NC(=O)c1ccccc1N/C=C1\CCCCC1=O	34	12%	?	-3	4	19%
O=C(CSc1ncccn1)NCc1ccccc1	54	17%	-20%	18*	130	36%
O=C(O)c1ccc(S(=O)(=O)NN=Cc2c[nH]c3ccccc23)cc1	/	/	/	/	7	/
SMILES	Shiga inhibitor	HCV inh	Pf growth 96h	CHX counter	HCMV inh	Pf growth 48h
Cc1ccc(-c2ocnc2C(=O)N2CCOCC2)cc1	4	-9%	?	-6	-20	3%
Nc1cc(=O)nc(SCC(=O)N2CCN(c3ccccc3)CC2)n1-c1ccc(F)cc1	-8	?	-18%	-3	/	?
CC(NC(=O)C(=O)NCCc1c[nH]c2ccccc12)c1ccccc1 (configuration not stated)	3	-10%	9%	4	42	-5%[0.00184 µM]
COc1ccc(C2c3c(n(C)c4ccccc34)C(=O)N2CC(=O)Nc2cccc(Cl)c2)cc1 (configuration not stated)	/	/	/	/	0	/
COc1ccc(CN2CCC(CO)(Cc3ccccc3C(F)(F)F)CC2)c(F)c1	-2	?	?	2	45	4.7µM*
CCCCCC(=O)N1c2ccccc2C(C)(c2ccccc2)CC1(C)C (configuration not stated)	13	/	/	7	?	/
COc1ccc(C(=O)c2ccc([N+](=O)[O-])cc2Cl)cc1	17	-21%	27%	11	?	-7%
COc1ccc(N2CC(NC(=O)COc3ccc4ccccc4c3)CC2=O)cc1OC (configuration not stated)	/	/	/	/	-1	/
CCCn1cc(CCC(=O)Nc2ccc(Oc3cccnc3)cc2)c2ccccc21	/	/	/	/	43	/
O=C(CSc1nc2ccccc2s1)N/N=C/c1cc([N+](=O)[O-])ccc1O	40*	3%	-7%	17*	-6	?
CC[C@H](NC(=O)[C@H](CCCN=C(N)N)NC(=O)[C@H](Cc1c[nH]c2ccccc12)NC(=O)[C@@H](N)CS)C(=O)N[C@@H](CCCN=C(N)N)C(=O)N[C@@H](Cc1ccc(O)cc1)C(N)=O	3	/	/	-9	/	/
COc1ccc(NC(=O)C2CCCN(C(=O)c3cnn(-c4ccc(F)cc4)c3-n3cccc3)C2)cc1 (configuration not stated)	/	/	/	/	28	/
NCCCNCCCCNCCCNC(=O)CCc1ccc(O)cc1	i	/	/	-3	/	/
COc1ccccc1-n1c(SCC(=O)Nc2ccc(NC(C)=O)cc2)nc2c([nH]c3ccccc32)c1=O	11	?	13µM*	4	82	-54%
COc1ccc(CS(=O)(=O)/C(Cl)=C(/Cl)C(=O)Nc2ccc(OC)nc2)cc1	3	4µM*	?	13	/	/
Cn1c(-c2cc(Cl)ccc2O)nc2c1c(=O)[nH]c(=O)n2Cc1ccccc1	2	?	10µM*	9	-5	?
CC(=O)Nc1cccc2c1C(=O)N(c1ccc(OC(C)=O)cc1)C2=O	11	4%	2.6µM*	3	18	4%
CC(=O)c1cc(C)ccc1OC(=O)CN1C(=O)c2ccccc2C1=O	11	-4%	7%	0	26	-20%
c1cc2c3c(cccc3c1)C(N1CCCCC1)=N2	-11	-18%	12µM*	-3	/	?
C/C=C1/NN(CCCN2CCN(c3cccc(Cl)c3)CC2)C(=O)N1CCOc1ccccc1	-10	/	-16%	13	/	-18%
COc1ccccc1OCCNC(=O)c1ccco1	22	16%	68%	9	17	36%
C(=N\Nc1nc(-c2cccnc2)nc2ccccc12)/c1ccccc1	50*	-35%	-22%	23*	-33	?
O=C(CSCc1ccc(Cl)cc1)Nc1ccc(-c2nnc(-c3ccccc3)o2)cc1	3	7.1µM*	-10%	14	40	33%
COc1ccc(NC(=O)CCS(=O)(=O)c2ccccc2Cl)cc1S(=O)(=O)Nc1ccc(Cl)cc1	-9	13µM*	-1%	5	-21	-15%
